Test results as given in the OligoGym collection.

Target: MRC1L1
Assay: pooled miR-30 sensor sort-seq; sequence = guide strand
Conditions: shRNA
Also: reference of the scale not given here.

Sequence	sensor-assay potency score (higher = more potent)
TTCTGAATTGACATCATTCAGC	-0.303
TTGTTTTCAAACTTGAACGGGA	0.456
TACAGCTTGAAACACAAGCTTG	-1.09
TTGCTCATGAATCTCTGTGATG	-0.904
TTTCTGAACAATCCTATCCAAA	-1.03
TAAAGCTACACAATCATTCCGT	0.804
TATAGTAACAGTGACCATGGAA	0.0156
TTTCTCATCTCTGTGAATCTTG	0.274
TAGAGAGTGATAGCAACCCAGT	-0.877
TTGGGTTCGGGAGTCGTCGTGG	0.34

Target: MRFAP1
Assay: as above
Conditions: shRNA

Sequence	sensor-assay potency score (higher = more potent)
CTGGATGAGCATATTGTCCATC	-2.34
TCCTCGGCCTTCTCGCACCTCT	-1.7
TTTGATCTGGATGAGCATATTG	-1.65
TTCGCAATCTCCTTGGCCTTCT	-0.202
AGCACCTCCACTTCCTCCGGTT	-1.22
ATGAGCATATTGTCCATCTCCC	-0.693
TTCTCCTCGGCCTTCTCGCACC	-1.46
TTGATCTGGATGAGCATATTGT	-0.361
TCTCCTTGGCCTTCTCCTCGGC	-0.368
TCTGGATGAGCATATTGTCCAT	-0.959
TATCCGCCGGACCAGCTCCACC	-1.87
TTGACCAGAATCCATTGGCTGG	-0.987

Target: MRO
Assay: as above
Conditions: shRNA

Sequence	sensor-assay potency score (higher = more potent)
TATACTTTCTCACCTTGTCAGG	-0.957
TTGTTTTGCAAGCCTTGGCAAC	-1.43
TCATCATCTAATAAAGTCCTGG	-0.176
TAGTGTTCCTTTGATCTTCTTC	0.466
TTTGATCTTCTTCACTCTGGAA	-0.504
AAGAACTGCAGGATCTCTGGAT	0.374
TTGATCTTCTTCACTCTGGAAG	-0.557
TTTTCTTATACTTTCTCACCTT	0.132
ATACAGTCCATACACCAGCAGG	-1.19
TTTCTTATACTTTCTCACCTTG	-0.188
TATCATTGATGTCCTTTTCTGC	-0.559
TTTGCAAGCCTTGGCAACCTGG	-1.05

Target: MRPL14
Assay: as above
Conditions: shRNA

Sequence	sensor-assay potency score (higher = more potent)
TTAATTCGTGTCCCCACAGGGT	-1.22
TGTTGGAGTCGAATCTGGGGGT	-0.258
TTATAGACATGGATGCAGCGAG	-0.0779
TCATCTTCTGAATCGCACTCAG	-0.0883
TTGTCCACCACTCGTACCCGCG	-1.02
TTGTTGGAGTCGAATCTGGGGG	-0.711
